Laboratory results taken from the supplement of paper PMC9694430.

The compounds below were run on LOC_OS01G48390-cb002 (assay: thermal shift delta Tm vs DMSO control; higher = stronger stabilization (binding)). Conditions: 12.5 µM; protein concentration 2 µM.
Outline: (§1)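 Thermal shift values come from differential scanning fluorimetry on purified rice kinase domains made in E. coli, with melting temperatures obtained from Boltzmann fits. Samples of 19.5 μl held 2 μM kinase, 100 mM potassium phosphate pH 7.5, 150 mM NaCl, 10% glycerol, 5 × SYPRO Orange and compound in DMSO, and were heated from 25°C to 95°C at 0.05°C/s. Each shift is a triplicate mean relative to the DMSO-only protein sample.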
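Note: purified Escherichia coli-expressed rice kinase domain construct.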

Structure (SMILES) | thermal shift delta Tm
COCCNCc1ccc(-c2cc3nccc(Oc4ccc(NC(=O)C5(C(=O)Nc6ccc(F)cc6)CC5)cc4F)c3s2)nc1 [Sitravatinib (MGCD516)] | 6.78 °C
COCC(=O)NC/C=C/c1ccc2ncnc(Nc3ccc(Oc4ccc(C)nc4)c(C)c3)c2c1 | 0.4 °C
O=C(NOC[C@H](O)CO)c1ccc(F)c(F)c1Nc1ccc(I)cc1F | 0.89 °C
Cc1cc(Nc2cc(N3CCN(C)CC3)nc(/C=C/c3ccccc3)n2)n[nH]1 | 2.45 °C
Nc1nc(N)c2nc(-c3cccc(O)c3)c(-c3cccc(O)c3)nc2n1 | 0.4 °C
Cc1nc(Nc2ncc(C(=O)Nc3c(C)cccc3Cl)s2)cc(N2CCN(CCO)CC2)n1 [Dasatinib] | 0.6 °C
O=C(c1ccc(Nc2nccc(-c3cc4ccccc4s3)n2)cc1)N1CCC(N2CCCC2)CC1 [IKK-16 (IKK Inhibitor VII)] | 1.72 °C
CC(C)CC(=O)Nc1n[nH]c2c1CN(C(=O)C1CCN(C)CC1)C2(C)C | 0.75 °C
COc1cc2c(Oc3ccc(NC(=O)C4(C(=O)Nc5ccc(F)cc5)CC4)cc3F)ccnc2cc1OCCCN1CCOCC1 | 6.85 °C
OCCn1cc(-c2cnc3nnn(Cc4ccc5ncccc5c4)c3n2)cn1 | 0.2 °C
CC(C)(C)c1nc(-c2ccc(NC(=O)Nc3cccc(C(F)(F)F)c3)c3ccccc23)c2c(N)nccn12 [kira6] | 1.52 °C
COc1ccc(-c2ccc3ncc4c(c3c2)n(-c2ccc(N3CCNCC3)c(C(F)(F)F)c2)c(=O)n4C)cn1 | 0.42 °C
FC(F)(F)c1ccc(CNc2ccc(Cc3c[nH]c4ncc(Cl)cc34)cn2)cn1 [Pexidartinib (PLX3397)] | 6.28 °C
Cc1nc(NC(=O)N2CCC[C@H]2C(N)=O)sc1-c1ccnc(C(C)(C)C(F)(F)F)c1 [Alpelisib (BYL719)] | 0.54 °C
O=C(NCCO)c1cccc(-c2cc(Nc3ccc(OC(F)(F)F)cc3)ncn2)c1 | 2.99 °C
C[C@@H](Nc1cc(F)cc(F)c1)c1cc(C(=O)N(C)C)cc2c(=O)cc(N3CCOCC3)oc12 | 0.46 °C
C[C@@H]1COCCN1c1cc(=O)n2c(n1)N(Cc1cncc(Cl)c1)[C@H](C(F)(F)F)CC2 | 0.95 °C
CNc1nc(-c2ccc3c(N)n[nH]c3c2)cc(N2C[C@@H](C(=O)NC3CCCCC3)CC[C@H]2C)n1 | 0.39 °C
COc1cc(N2CCC(N(C)C)CC2)ccc1Nc1ncc(Cl)c(Nc2ccccc2P(C)(C)=O)n1 | 0.54 °C

Structure (SMILES) | thermal shift delta Tm
CN1CCN(c2ccc3nc(-c4c(N)c5c(F)cccc5[nH]c4=O)[nH]c3c2)CC1 [Dovitinib (TKI258) Lactate] | 3.22 °C
N#C/C(=C(/N)Sc1ccc(N)cc1)c1ccccc1C(F)(F)F | 0.18 °C
Cc1c(C(=O)N2CCOc3ccc(-c4ccc(N)nc4)cc3C2)ccc(S(C)(=O)=O)c1F | 0.13 °C
CCOc1cc2ncc(C#N)c(Nc3ccc(F)c(Cl)c3)c2cc1NC(=O)/C=C/CN(C)C [Pelitinib (EKB-569)] | 0.69 °C
Oc1ccc(Nc2nc(-c3ccc(Cl)cc3)cs2)cc1 | 1.3 °C
O=C(Nc1ccccc1C(=O)NC1CCCCNC1=O)c1cc2ccccc2s1 (centres undefined) | -0.09 °C
CC(C)c1c2cc(-c3ccnc(NC4CCC(NC5CCOCC5)CC4)n3)ccc2nn1C (centres undefined) | 2.74 °C
NCC(=O)Nc1ccc(-n2nc(C(F)(F)F)cc2-c2ccc3c(ccc4ccccc43)c2)cc1 | 0.79 °C
Cc1cc(NC(=O)c2cccc(NC(=O)/C=C/CN(C)C)c2)ccc1Nc1nccc(-c2cccnc2)n1 | 1.99 °C
N#Cc1ccc2ncnc(NCCc3ccccc3)c2c1 [Senexin A] | 0.42 °C
CCOc1cn(-c2ccc(F)cc2C)nc1C(=O)Nc1ccc(Oc2ccnc3cc(OC)c(OC)cc23)c(F)c1 | 0.48 °C
Fc1ccc2[nH]ccc2c1-c1nc(N2CCOCC2)c2sc(CN3CCN(CC4CC4)CC3)cc2n1 | 0.62 °C
COc1cccc2cc(-c3nc([C@H]4CC[C@H](C(=O)O)CC4)n4ncnc(N)c34)[nH]c12 | 0.31 °C
N#Cc1cnc(Nc2cc(NC[C@H]3CNCCO3)c(C(F)(F)F)cn2)cn1 | 2.58 °C
O=C(NOCCO)c1ccc2cncn2c1Nc1ccc(I)cc1F | 1.12 °C
COc1cc2c(Nc3ccc(NC(=O)c4ccccc4)cc3)ncnc2cc1OCCCN1CCOCC1 | 0.89 °C
NC(=O)Nc1cc(-c2cccc(F)c2)sc1C(=O)N[C@H]1CCCNC1 | 0.65 °C
CNC(=O)c1ccc(-c2cnc3ncc(Cc4ccc5ncccc5c4)n3n2)cc1F | 0.24 °C

Each compound was assayed on LOC_OS01G51400-cb002 in the same assay as above. Conditions: 12.5 µM; protein concentration 2 µM.
Outline: as §1

Structure (SMILES) | thermal shift delta Tm
COCCNCc1ccc(-c2cc3nccc(Oc4ccc(NC(=O)C5(C(=O)Nc6ccc(F)cc6)CC5)cc4F)c3s2)nc1 [Sitravatinib (MGCD516)] | 0.58 °C
COCC(=O)NC/C=C/c1ccc2ncnc(Nc3ccc(Oc4ccc(C)nc4)c(C)c3)c2c1 | 0.03 °C
O=C(NOC[C@H](O)CO)c1ccc(F)c(F)c1Nc1ccc(I)cc1F | 0.22 °C
Cc1cc(Nc2cc(N3CCN(C)CC3)nc(/C=C/c3ccccc3)n2)n[nH]1 | 0.24 °C
Nc1nc(N)c2nc(-c3cccc(O)c3)c(-c3cccc(O)c3)nc2n1 | 0.49 °C
Cc1nc(Nc2ncc(C(=O)Nc3c(C)cccc3Cl)s2)cc(N2CCN(CCO)CC2)n1 [Dasatinib] | 0.66 °C
O=C(c1ccc(Nc2nccc(-c3cc4ccccc4s3)n2)cc1)N1CCC(N2CCCC2)CC1 [IKK-16 (IKK Inhibitor VII)] | -0.14 °C
CC(C)CC(=O)Nc1n[nH]c2c1CN(C(=O)C1CCN(C)CC1)C2(C)C | 0.45 °C
COc1cc2c(Oc3ccc(NC(=O)C4(C(=O)Nc5ccc(F)cc5)CC4)cc3F)ccnc2cc1OCCCN1CCOCC1 | 0.19 °C
OCCn1cc(-c2cnc3nnn(Cc4ccc5ncccc5c4)c3n2)cn1 | 0.09 °C
CC(C)(C)c1nc(-c2ccc(NC(=O)Nc3cccc(C(F)(F)F)c3)c3ccccc23)c2c(N)nccn12 [kira6] | 0.79 °C
COc1ccc(-c2ccc3ncc4c(c3c2)n(-c2ccc(N3CCNCC3)c(C(F)(F)F)c2)c(=O)n4C)cn1 | -0.17 °C
FC(F)(F)c1ccc(CNc2ccc(Cc3c[nH]c4ncc(Cl)cc34)cn2)cn1 [Pexidartinib (PLX3397)] | 0.37 °C
Cc1nc(NC(=O)N2CCC[C@H]2C(N)=O)sc1-c1ccnc(C(C)(C)C(F)(F)F)c1 [Alpelisib (BYL719)] | 0.42 °C
O=C(NCCO)c1cccc(-c2cc(Nc3ccc(OC(F)(F)F)cc3)ncn2)c1 | 0.2 °C
C[C@@H](Nc1cc(F)cc(F)c1)c1cc(C(=O)N(C)C)cc2c(=O)cc(N3CCOCC3)oc12 | 0.01 °C
C[C@@H]1COCCN1c1cc(=O)n2c(n1)N(Cc1cncc(Cl)c1)[C@H](C(F)(F)F)CC2 | 0.31 °C
CNc1nc(-c2ccc3c(N)n[nH]c3c2)cc(N2C[C@@H](C(=O)NC3CCCCC3)CC[C@H]2C)n1 | 0.44 °C
COc1cc(N2CCC(N(C)C)CC2)ccc1Nc1ncc(Cl)c(Nc2ccccc2P(C)(C)=O)n1 | 0.25 °C

Structure (SMILES) | thermal shift delta Tm
CN1CCN(c2ccc3nc(-c4c(N)c5c(F)cccc5[nH]c4=O)[nH]c3c2)CC1 [Dovitinib (TKI258) Lactate] | 1.02 °C
N#C/C(=C(/N)Sc1ccc(N)cc1)c1ccccc1C(F)(F)F | -0.05 °C
Cc1c(C(=O)N2CCOc3ccc(-c4ccc(N)nc4)cc3C2)ccc(S(C)(=O)=O)c1F | 0.26 °C
CCOc1cc2ncc(C#N)c(Nc3ccc(F)c(Cl)c3)c2cc1NC(=O)/C=C/CN(C)C [Pelitinib (EKB-569)] | 0.03 °C
Oc1ccc(Nc2nc(-c3ccc(Cl)cc3)cs2)cc1 | 1.51 °C
O=C(Nc1ccccc1C(=O)NC1CCCCNC1=O)c1cc2ccccc2s1 (centres undefined) | 0.19 °C
CC(C)c1c2cc(-c3ccnc(NC4CCC(NC5CCOCC5)CC4)n3)ccc2nn1C (centres undefined) | 0.39 °C
NCC(=O)Nc1ccc(-n2nc(C(F)(F)F)cc2-c2ccc3c(ccc4ccccc43)c2)cc1 | -0.21 °C
Cc1cc(NC(=O)c2cccc(NC(=O)/C=C/CN(C)C)c2)ccc1Nc1nccc(-c2cccnc2)n1 | 0.73 °C
N#Cc1ccc2ncnc(NCCc3ccccc3)c2c1 [Senexin A] | 0.41 °C
CCOc1cn(-c2ccc(F)cc2C)nc1C(=O)Nc1ccc(Oc2ccnc3cc(OC)c(OC)cc23)c(F)c1 | 0.45 °C
Fc1ccc2[nH]ccc2c1-c1nc(N2CCOCC2)c2sc(CN3CCN(CC4CC4)CC3)cc2n1 | -0.02 °C
COc1cccc2cc(-c3nc([C@H]4CC[C@H](C(=O)O)CC4)n4ncnc(N)c34)[nH]c12 | 0.16 °C
N#Cc1cnc(Nc2cc(NC[C@H]3CNCCO3)c(C(F)(F)F)cn2)cn1 | 0.75 °C
O=C(NOCCO)c1ccc2cncn2c1Nc1ccc(I)cc1F | 0.54 °C
COc1cc2c(Nc3ccc(NC(=O)c4ccccc4)cc3)ncnc2cc1OCCCN1CCOCC1 | 0.34 °C
NC(=O)Nc1cc(-c2cccc(F)c2)sc1C(=O)N[C@H]1CCCNC1 | 0.08 °C
CNC(=O)c1ccc(-c2cnc3ncc(Cc4ccc5ncccc5c4)n3n2)cc1F | -0.03 °C
